Results reported in PubChem BioAssay AID588579 (National Center for Advancing Translational Sciences (NCATS), 2011).
Several values for one entry are separate records, joined by “and”; a condition that tells them apart may be missing. Equal values may be shown once. Hit rate of the full screen: of about 400,000 compounds, about 2,200 (0.55%) were called active. Inconclusive results (about 1%) are left out. The entries come from a sample that favours actives as a whole. Values without a mark were called inactive. Calls follow the shape of the dose curve; as a rule, active = well fitted inhibition curve with a large enough effect; inconclusive = small, poorly fitted or top-dose-only effect, or another doubt; inactive = no such curve, though single readings can be large or run the other way.

target: DNA polymerase kappa (Homo sapiens) (UniProt Q9UBT6); assay: qHTS for Inhibitors of Polymerase Kappa; conditions: purified Pol kappa, fluorescent DNA synthesis assay, 10 min; series mostly up to 107 µM; activity, negative = inhibition: at the top concentration
Sequence (Q9UBT6 whole entry, looked up): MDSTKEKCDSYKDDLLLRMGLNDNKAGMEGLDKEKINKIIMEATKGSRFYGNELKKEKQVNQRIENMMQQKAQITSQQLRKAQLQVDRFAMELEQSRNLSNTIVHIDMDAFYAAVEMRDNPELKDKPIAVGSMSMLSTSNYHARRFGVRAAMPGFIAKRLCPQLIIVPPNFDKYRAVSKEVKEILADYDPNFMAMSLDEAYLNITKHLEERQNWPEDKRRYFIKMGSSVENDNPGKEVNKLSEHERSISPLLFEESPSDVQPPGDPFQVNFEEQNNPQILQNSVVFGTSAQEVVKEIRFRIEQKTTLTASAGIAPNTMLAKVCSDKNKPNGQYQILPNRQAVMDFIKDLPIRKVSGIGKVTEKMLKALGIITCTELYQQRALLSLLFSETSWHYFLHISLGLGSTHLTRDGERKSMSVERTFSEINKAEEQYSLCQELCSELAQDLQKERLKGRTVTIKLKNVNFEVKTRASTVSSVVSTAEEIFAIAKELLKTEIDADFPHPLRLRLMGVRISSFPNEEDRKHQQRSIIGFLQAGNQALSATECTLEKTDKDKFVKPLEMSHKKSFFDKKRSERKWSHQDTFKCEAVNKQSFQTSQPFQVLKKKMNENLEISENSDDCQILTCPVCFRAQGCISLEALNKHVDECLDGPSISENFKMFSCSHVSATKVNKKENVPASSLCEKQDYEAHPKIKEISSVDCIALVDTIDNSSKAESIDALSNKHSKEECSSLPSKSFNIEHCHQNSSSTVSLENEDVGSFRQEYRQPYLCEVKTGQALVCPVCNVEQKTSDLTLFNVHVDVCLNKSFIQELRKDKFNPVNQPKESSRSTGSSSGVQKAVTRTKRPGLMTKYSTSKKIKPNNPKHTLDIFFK
Method in brief: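 Kinetic fluorescence screen: compound preincubated 15 min RT with 10 nM enzyme; 50 nM substrate (final) initiates; reads at 0/10 min.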
% is scaled to controls: 0 for no effect and ±100 for the full control effect; potency is read from the fitted curve at half-maximal effect.

With `O=c1ccc2c(-c3ccccc3S(=O)(=O)O)c3ccc(O)c(O)c3oc-2c1O` the Potency was 0.708 µM (active).
With `CCOc1cccc2c1N[C@@H](c1ccc(C(=O)O)cc1)[C@H]1CC=C[C@@H]21` the Potency was 3.98 µM (active).
For `N#Cc1c(N2CCCCC2)nc(N)c2c(N)nc(SCC(=O)O)cc12`, the Potency was 39.8 µM (active).
`Cc1c(S(=O)(=O)O)oc2c1C(=O)C(=O)c1c-2ccc2c1CCCC2(C)C` was tested, and the Potency was 35.5 µM (active).
For `CCOc1ccc(NC(=O)c2ccc(NC(=O)COC(=O)c3ccc(NC(=O)CC#N)cc3)cc2)cc1`, the Potency was 22.4 µM (active).
With `O=C(CSc1nc2ccccc2c(=O)[nH]1)Nc1nc(-c2ccc(Br)cc2)cs1` the Potency was 20 µM (active).
For `Oc1cc(O)c2c(c1)OC(c1ccc(O)c(O)c1)C(O)C2` (stereo unspecified), the Potency was 3.16 µM (active).
In the case of `CC1OC(OCC2OC(Oc3c(-c4ccc(O)c(O)c4)oc4cc(O)cc(O)c4c3=O)C(O)C(O)C2O)[C@@H](O)C(O)C1O` (stereo partly specified), the Potency is reported as 10 µM (active).
`C[C@@H]1O[C@@H](OC[C@H]2O[C@@H](Oc3c(-c4cccc(O)c4O)oc4cc(O)cc(O)c4c3=O)[C@H](O)[C@@H](O)[C@@H]2O)[C@H](O)[C@H](O)[C@H]1O` was tested, and the Potency was 7.08 µM (active).
In the case of `CC(C)c1ccc2c(c1)c(SC(C)(C)C)c(CC(C)(C)C(=O)O)n2Cc1ccc(Cl)cc1`, the Potency is reported as 29.9 µM (active) and 79.4 µM (active).
For `O=C1/C(=C\c2ccc([N+](=O)[O-])cc2)CS(=O)(=O)C/C1=C/c1ccc([N+](=O)[O-])cc1`, the Potency was 79.4 µM (active).

First: Cc1nc2cnc(N3CCNCC3)nc2n(Cc2ccc(F)cc2)c1=O
Second: CCOc1cccc(CC(=O)N2CCc3c([nH]c4ccccc34)C2c2ccc(F)cc2)c1OCC (stereo unspecified)
The “activity, negative = inhibition” value of the first is lower: -14.4% [at 60.1 µM] for the first, -5.26% [at 60.1 µM] for the second.

Compared with `CC1C(O)CC2C(C(=O)O)=CO[C@@H](O[C@H]3OC(CO)C(O)C(O)C3O)C21` (stereo partly specified), `CS(=O)(=O)N1CCC2(CCN(c3ccncc3)CC2)CC1` is lower in “activity, negative = inhibition” value: -7.49% [at 60.1 µM] for the first, -15.5% [at 60.1 µM] for the second.

Compared with `C=C1/C(=C\C=C2\CCCC3(C)C2CCC3C(C)/C=C/C(O)C2CC2)CC(O)CC1O` (stereo unspecified), `Cc1cnc(CNc2cc(-c3c(C)noc3C)ncn2)cn1` is lower in “activity, negative = inhibition” value: 0.818% [at 60.1 µM] for the first, 0.34% [at 60.1 µM] for the second.

Compared with `Cn1cc(-c2nc3cnc(N4CCNCC4)nc3n(CCc3ccccc3)c2=O)c2ccccc21`, `CC[C@H](C)[C@H](NC(=O)[C@H](CCCNC(=N)N)NC(=O)[C@H](CCCNC(=N)N)NC(=O)[C@H](CC(C)C)NC(=O)[C@H](Cc1ccccc1)NC(=O)CNC(=O)CNC(=O)[C@@H](N)Cc1ccc(O)cc1)C(=O)N[C@@H](CCCNC(=N)N)C(=O)N1CCC[C@H]1C(=O)N[C@@H](CCCCN)C(=O)N[C@@H](CC(C)C)C(=O)N[C@@H](CCCCN)C(=O)N[C@@H](Cc1c[nH]c2ccccc12)C(=O)N[C@@H](CC(=O)O)C(=O)N[C@@H](CC(N)=O)C(=O)N[C@@H](CCC(N)=O)C(=O)O` is higher in “activity, negative = inhibition” value: -11.8% [at 60.1 µM] for the first, 12.6% [at 60.1 µM] for the second.

Compared with `C[C@@H]1O[C@@H](OC[C@H]2O[C@@H](Oc3cc(O)c4c(c3)O[C@H](c3ccc(O)c(O)c3)CC4=O)[C@H](O)[C@@H](O)[C@@H]2O)[C@H](O)[C@H](O)[C@H]1O`, `COc1ccc(CCC(=O)c2c(O)cc(OC3OC(CO)C(O)C(O)C3O[C@@H]3OC(C)C(O)C(O)C3O)cc2O)cc1O` (stereo partly specified) is lower in “activity, negative = inhibition” value: -8.33% [at 60.1 µM] for the first, -13.4% [at 60.1 µM] for the second.

Compared with `CC(C)C(NS(=O)(=O)c1ccc(-c2ccc(Br)cc2)cc1)C(=O)O` (stereo unspecified), H-EHIPA-OH is higher in “activity, negative = inhibition” value: 8.76% [at 60.1 µM] for the first, 17.2% [at 60.1 µM] for the second.

Going from `COc1cc(OC)c2c(c1Cl)OC1(C2=O)C(O)=CC(=O)CC1C` (stereo unspecified) to `CN(Cc1ccco1)c1ncncc1-c1ccoc1`, the “activity, negative = inhibition” value falls from -8.8% [at 60.1 µM] to -13.8% [at 60.1 µM].

For `N#Cc1ccc(CN2CCCC3(CCN(C(=O)c4ccco4)CC3)C2)cc1`, the “activity, negative = inhibition” value was 7.12% [at 60.1 µM].

First: Clc1cccc[n+]1CCCC[n+]1ccccc1Cl
Second: CN(C)c1cccc2ccccc12
The “activity, negative = inhibition” value of the first is lower: -19.6% for the first, 5.24% for the second.

Compared with `Cc1c(CCO)sc[n+]1CC(=O)c1ccc2ccccc2c1`, `COc1ccc(NC(=O)CSc2nc3ccccc3[nH]2)cc1` is higher in “activity, negative = inhibition” value: -1.46% for the first, 12.5% for the second.

First: CCN1CCN(c2ccc(/C=C/c3ccnc4ccccc34)cc2)CC1
Second: O=[N+]([O-])c1ccc(/C=C/c2ccc3cccnc3c2)cc1
The “activity, negative = inhibition” value of the first is higher: -8.38% for the first, -22.8% for the second.

First: CCOc1ccccc1C1NC(=O)NC(C)=C1C(=O)OCc1ccco1 (stereo unspecified)
Second: CC(C)(C)OC(=O)N(Cc1ccco1)S(=O)(=O)c1ccccc1Br
The “activity, negative = inhibition” value of the first is higher: -12.9% for the first, -16.3% for the second.

First: C[N+]1(CC(=O)c2cccs2)CCOCC1
Second: CC1(C)CC(=O)c2cc(C(=O)NCc3ccccc3)c(=O)[nH]c2C1
The “activity, negative = inhibition” value of the first is lower: -7.83% for the first, -5.36% for the second.

First: CCOc1ccc(NC(=O)Cn2c(C)ccc(C#N)c2=O)cc1
Second: CCOC(=O)c1ccc(-c2ccc(/C=C(\C#N)C(=O)Nc3ccc(OCC)cc3)o2)cc1
The “activity, negative = inhibition” value of the first is lower: -25.3% for the first, 1.52% for the second.

Going from `CS(=O)c1ccc(/C=C2\C=Cc3ccccc32)cc1` (stereo unspecified) to `CN(C)c1ccc(/C=c2\[nH]c(=O)/c(=C/c3ccc(N(C)C)cc3)[nH]c2=O)cc1`, the “activity, negative = inhibition” value rises from -44.2% to -2.21%.

First: COc1cc2nc(C#Cc3nc4cc(OC)c(OC)cc4[nH]3)[nH]c2cc1OC
Second: CCOc1n[nH]c(-c2ccccc2)n1
The “activity, negative = inhibition” value of the first is lower: 5.01% for the first, 7.58% for the second.

Compared with `O=C(CSc1nc(O)c(Cc2ccccc2)c(=O)[nH]1)Nc1nc2c(s1)CCCC2`, `O=C(Nc1ccccc1C(F)(F)F)c1nc(S(=O)(=O)Cc2ccccc2F)ncc1Cl` is higher in “activity, negative = inhibition” value: -23.8% for the first, 0.105% for the second.

Going from `C[C@@H]1O[C@@H](OC[C@H]2O[C@@H](Oc3c(-c4ccc(O)cc4)oc4cc(O)cc(O)c4c3=O)[C@H](O)[C@@H](O)[C@@H]2O)[C@H](O)[C@H](O)[C@H]1O` to `Cc1c(C)n(Cc2ccc(Cl)cc2)c2ccc(C(=O)N3CCN(c4ccccc4F)CC3)cc12`, the “activity, negative = inhibition” value falls from -15.5% to -26.9%.

For `CC(C)c1ccc(Cn2c(COc3ccccc3)nc3ccccc32)cc1`, the “activity, negative = inhibition” value was -6.64%.

Compared with `O=C(O)c1ccc(/C=C2/SC(=S)N(c3cccc(C(F)(F)F)c3)C2=O)cc1`, `Oc1ccc(-c2c(-c3ccccc3)nn3c(C(F)(F)F)cc(C(F)(F)F)nc23)cc1` is lower in activity, negative = inhibition: -8.36% [at 12 µM] for the first, -10.8% [at 12 µM] for the second.

Going from `CCC(CCC(C)C1CCC2C3CC=C4CC(O)CC[C@@]4(C)C3CC[C@@]12C)C(C)C` (stereo partly specified) to `CC(C)[C@@H]1NC(=O)[C@H](Cc2ccccc2)NC(=O)[C@@H](CC(=O)O)NC(=O)CNC(=O)[C@H](CCCNC(=N)N)NC1=O`, the activity, negative = inhibition falls from 8.1% [at 19.4 µM] to 4% [at 19.4 µM].
